Reference: PubChem BioAssay AID1159580 (chemical genetic matrix, 2015)
In all, about 5,500 compounds went through this assay and about 2,000 (36%) were called active. Roughly 18% stayed inconclusive and do not appear here. Rule as the data show it: active = normalized growth mostly below about 0.91 (no sharp cut-off); inconclusive = no clear call, values can overlap the other calls; inactive = mostly above about 0.92. This is one part of the list.

Assay: chemical genetic growth profiling, strain panel (AID 1159580);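 also: tested at 20 µM; growth read once vehicle control cultures reached saturation at 30 °C; 1 = growth at the plate median or of vehicle wells; lower values mean less growth of the strain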
Details: growth OD

Measured: normalized growth

N[C@@H](CCC(=O)N[C@@H](CS)C(=O)NCC(=O)O)C(=O)O
inactive: S. cerevisiae deletion strains, locus YKL009W, strain mrt4, active compounds read low 0.954 | S. cerevisiae deletion strains, locus YKL068W, active compounds read low 0.996 | S. cerevisiae deletion strains, locus YKL085W, strain MDH1 (second series), active compounds read low 0.979 | S. cerevisiae deletion strains, locus YKL085W, strain MDH1, active compounds read low 0.979 | S. cerevisiae deletion strains, locus YKL160W, strain elf1, active compounds read low 0.978 | S. cerevisiae deletion strains, locus YKL190W, strain CNB1, active compounds read low 0.993 | S. cerevisiae deletion strains, locus YKR001C, strain vps1, active compounds read low 0.994 | S. cerevisiae deletion strains, locus YKR026C, strain gcn3, active compounds read low 0.987 | S. cerevisiae deletion strains, locus YKR091W, strain srl3, active compounds read low 0.985 | S. cerevisiae deletion strains, locus YLL001W, strain dnm1, active compounds read low 0.963 | S. cerevisiae deletion strains, locus YLL026W, active compounds read low 0.975 | S. cerevisiae deletion strains, locus YLL041C, strain sdh2, active compounds read low 1 | S. cerevisiae deletion strains, locus YLR027C, strain aat2, active compounds read low 0.97 | S. cerevisiae deletion strains, locus YLR039C, strain RIC1, active compounds read low 0.981 | S. cerevisiae deletion strains, locus YLR058C, strain SHM2, active compounds read low 0.996 | S. cerevisiae deletion strains, locus YLR102C, strain apc9, active compounds read low 0.986 | S. cerevisiae deletion strains, locus YLR113W, strain HOG1, active compounds read low 0.97 | S. cerevisiae deletion strains, locus YLR221C, strain rsa3, active compounds read low 1 | S. cerevisiae deletion strains, locus YLR258W, strain gsy2, active compounds read low 1.01 | S. cerevisiae deletion strains, locus YLR262C, strain YPT6 (second series), active compounds read low 1 | S. cerevisiae deletion strains, locus YLR262C, strain YPT6, active compounds read low 0.92 | S. cerevisiae deletion strains, locus YLR268W, strain sec22, active compounds read low 0.983 | S. cerevisiae deletion strains, locus YLR320W, strain mms22, active compounds read low 1.02 | S. cerevisiae deletion strains, locus YLR330W, strain CHS5, active compounds read low 0.999 | S. cerevisiae deletion strains, locus YLR342W, strain FKS1 (second series), active compounds read low 1.03 | S. cerevisiae deletion strains, locus YLR342W, strain FKS1, active compounds read low 0.982 | S. cerevisiae deletion strains, locus YLR357W, strain rsc2, active compounds read low 0.973 | S. cerevisiae deletion strains, locus YLR370C, strain arc18, active compounds read low 0.985 | S. cerevisiae deletion strains, locus YLR371W, strain rom2, active compounds read low 0.979 | S. cerevisiae deletion strains, locus YLR384C, strain iki3, active compounds read low 0.98 | S. cerevisiae deletion strains, locus YLR418C, strain cdc73, active compounds read low 0.98 | S. cerevisiae deletion strains, locus YML016C, strain PPZ1, active compounds read low 1 | S. cerevisiae deletion strains, locus YML032C, strain rad52, active compounds read low 0.989 | S. cerevisiae deletion strains, locus YML120C, strain ndi1, active compounds read low 0.981 | S. cerevisiae deletion strains, locus YML124C, strain tub3, active compounds read low 0.995 | S. cerevisiae deletion strains, locus YMR058W, strain fet3, active compounds read low 0.99 | S. cerevisiae deletion strains, locus YMR078C, strain ctf18, active compounds read low 0.977 | S. cerevisiae deletion strains, locus YMR125W, strain sto1, active compounds read low 1 | S. cerevisiae deletion strains, locus YMR129W, active compounds read low 1 | S. cerevisiae deletion strains, locus YMR205C, strain PFK2, active compounds read low 0.993 | S. cerevisiae deletion strains, locus YMR223W, strain ubp8, active compounds read low 0.985 | S. cerevisiae deletion strains, locus YMR231W, strain pep5, active compounds read low 1.02 | S. cerevisiae deletion strains, locus YMR307W, strain GAS1, active compounds read low 1.12 | S. cerevisiae deletion strains, locus YNL067W, strain RPL9B, active compounds read low 0.969 | S. cerevisiae deletion strains, locus YNL071W, strain lat1, active compounds read low 1.01 | S. cerevisiae deletion strains, locus YNL128W, strain TEP1, active compounds read low 0.963 | S. cerevisiae deletion strains, locus YNL183C, strain NPR1, active compounds read low 0.97 | S. cerevisiae deletion strains, locus YNL209W, strain ssb2, active compounds read low 1.01 | S. cerevisiae deletion strains, locus YNL233W, strain BNI4, active compounds read low 0.989 | S. cerevisiae deletion strains, locus YNL248C, strain rpa49, active compounds read low 1.03 | S. cerevisiae deletion strains, locus YNL250W, strain rad50, active compounds read low 0.987 | S. cerevisiae deletion strains, locus YNL271C, strain bni1, active compounds read low 0.982 | S. cerevisiae deletion strains, locus YNL298W, strain CLA4, active compounds read low 0.986 | S. cerevisiae deletion strains, locus YNL307C, strain MCK1, active compounds read low 0.99 | S. cerevisiae deletion strains, locus YNL322C, strain KRE1 (second series), active compounds read low 0.998 | S. cerevisiae deletion strains, locus YNR049C, strain mso1, active compounds read low 0.996 | S. cerevisiae deletion strains, locus YNR052C, strain pop2, active compounds read low 0.988 | S. cerevisiae deletion strains, locus YOL006C, strain TOP1, active compounds read low 0.986 | S. cerevisiae deletion strains, locus YOL012C, strain htz1 0.759 | S. cerevisiae deletion strains, locus YOL147C, strain pex11, active compounds read low 0.995 | S. cerevisiae deletion strains, locus YOR001W, strain rrp6, active compounds read low 0.971 | S. cerevisiae deletion strains, locus YOR061W, strain CKA2, active compounds read low 0.993 | S. cerevisiae deletion strains, locus YOR069W, strain VPS5, active compounds read low 1 | S. cerevisiae deletion strains, locus YOR070C, strain gyp1, active compounds read low 1.02 | S. cerevisiae deletion strains, locus YOR080W, strain dia2, active compounds read low 0.988 | S. cerevisiae deletion strains, locus YOR083W, strain WHI5, active compounds read low 0.973 | S. cerevisiae deletion strains, locus YOR106W, strain vam3, active compounds read low 0.987 | S. cerevisiae deletion strains, locus YOR136W, strain idh2, active compounds read low 0.993 | S. cerevisiae deletion strains, locus YOR144C, strain elg1, active compounds read low 0.995 | S. cerevisiae deletion strains, locus YOR184W, strain ser1, active compounds read low 0.989 | S. cerevisiae deletion strains, locus YOR231W, strain MKK1, active compounds read low 0.966 | S. cerevisiae deletion strains, locus YOR265W, strain rbl2, active compounds read low 0.996 | S. cerevisiae deletion strains, locus YOR270C, strain vph1, active compounds read low 1.03 | S. cerevisiae deletion strains, locus YOR290C, strain snf2, active compounds read low 1.01 | S. cerevisiae deletion strains, locus YOR316C, strain cot1, active compounds read low 0.998 | S. cerevisiae deletion strains, locus YPL051W, strain arl3, active compounds read low 0.993 | S. cerevisiae deletion strains, locus YPL078C, strain atp4, active compounds read low 0.972 | S. cerevisiae deletion strains, locus YPL106C, strain sse1, active compounds read low 0.985 | S. cerevisiae deletion strains, locus YPL240C, strain hsp82, active compounds read low 1.01 | S. cerevisiae deletion strains, locus YPL241C, strain CIN2, active compounds read low 0.993 | S. cerevisiae deletion strains, locus YPL256C, strain CLN2, active compounds read low 0.913 | S. cerevisiae deletion strains, locus YPR119W, strain clb2, active compounds read low 0.988 | S. cerevisiae deletion strains, locus YPR141C, strain kar3, active compounds read low 0.981 | S. cerevisiae deletion strains, locus YPR163C, strain tif3, active compounds read low 0.996 | S. cerevisiae deletion strains, locus YPR167C, strain met16, active compounds read low 0.98 | S. cerevisiae deletion strains, strain wtn01, active compounds read low 0.984 | S. cerevisiae strains, strain wild type, active compounds read low 0.998
